# Reference: ChEMBL document CHEMBL3988442, “University of Dundee, Small-Polar-MMV Screening Library” (2021)
# Screen size: about 48,000 compounds; about 13,000 (27%) showed an effect of 50% or more. The list shows a part of the results.
# System: Wolbachia pipientis
# Assay: Anti-Wolbachia Cell-Based Screen
# Assay type: functional
# Design: scale not given: in the data most compounds retested in dose-response had high values
# Conditions: 5 µM
row,Compound,Percent Effect
1,O=C(O)C(F)(F)F.O=C(c1ccccc1)N1C[C@@H]2CCCO[C@@H]2[C@H](N2CCCC2)C1,0.7695%
2,Cc1cc(CN2CCN(C(C)c3nc(C4CC4)no3)CC2)no1 (stereo not given),2.927%
3,CC(C)c1cc(N2CCN(c3ccc(O)cc3)CC2)n2nccc2n1,-10.08%
4,O=C(O)C1CN(Cc2cnc(C3CCCCC3)nc2)CCO1 (stereo not given),-13.64%
5,COc1cccc(CNC(=O)CC2CSc3nc(C)c(C)c(=O)n32)c1 (stereo not given),131.7%
6,CCc1noc(CN2CCC(C(=O)Nc3cnn(CC)c3)CC2)n1,82.9%
7,CC[C@@H]1N(Cc2ccc(C)o2)CCC[C@]12CCC(=O)N2CCOC.O=C(O)C(F)(F)F,120.4%
8,CN(C)c1nccc(CNC(=O)NCc2ccco2)n1,-7.993%
9,CC(C)N1CCOCC2(CCN(c3cnccn3)CC2)C1.O=C(O)C(F)(F)F,-21.42%
10,N#Cc1ccc(CN2CCC(CN3CCOCC3)C2)cc1 (stereo not given),106.9%
11,CCc1nc(NC(=O)N(C)Cc2ccoc2)nn1C,2.955%
12,CCCOc1cc(C)c2c(c1C)C[C@H]([C@H](C)C(=O)O)CC2,-9.304%
13,O=C1CCN(C(=O)NCCCc2ccc(Cl)cc2Cl)CCN1,108.4%
14,Nc1cc2c(nn1)CCN(C(=O)c1cccc3c1OCCO3)C2,2.04%
15,Cc1noc(C2CN(S(C)(=O)=O)Cc3ccnn3C2)n1 (stereo not given),-9.743%
16,Cc1nn(C)c(C)c1C1CCCN1Cc1nc2ccccc2c(=O)[nH]1 (stereo not given),97.01%
17,CC(C)C(C)N(C(=O)c1cc2c([nH]c1=O)CCCC2=O)C1CC1 (stereo not given),-5.669%
18,c1cn(Cc2nnc(C3CCN(C4CCOCC4)CC3)n2C2CC2)cn1,2.986%
19,Cc1cnc(N2CCCC3(COCCN(c4ccc(C)nn4)C3)C2)nc1 (stereo not given),111.1%
20,CCc1n[nH]c(C2CN(C(=O)CCn3ccccc3=O)CCO2)n1 (stereo not given),105.3%
21,COC(=O)c1ccc(S(=O)(=O)NCC(O)c2sccc2C)cc1 (stereo not given),1.544%
22,COCCC(C)NC(=O)N1CCSC(C)(C)C1 (stereo not given),-17.32%
23,OCCCN1CCCC1c1cccc(Br)c1 (stereo not given),-6.004%
24,NC(=O)c1cccc(C(=O)N2CCCC(n3ccnc3)C2)c1 (stereo not given),111.9%
25,Cc1ccc(CNc2ccn(CCc3ccncc3)n2)s1,19.44%
26,CSCC(C)(O)CNC(=O)c1cc(F)ccc1Br (stereo not given),-2.784%
27,O=c1cc2c(nn1CN1CCN(c3cccc(Cl)c3)CC1)CCC2,-5.597%

row,Compound,Percent Effect
1,O=C1CCN(C(=O)CCc2ccc(Cl)cc2Cl)CCN1,106.4%
2,CCNc1cc2c(nn1)CCN(C(=O)c1cc3ccccc3[nH]c1=O)C2,-5.583%
3,CCCSCC(=O)N1CCN(c2ccc(C)cc2)CC1C (stereo not given),-1.95%
4,O=C(O)C(F)(F)F.c1cnn(Cc2nnc3n2CCCN(CC2CCOCC2)C3)c1,-9.289%
5,CSC1(CNC(=O)NC(C)c2ccc(F)c(F)c2)CCOCC1 (stereo not given),-14.87%
6,O=C(CSc1ccccc1)Nc1cnn(CC(=O)N2CCCO2)c1,2.043%
7,Cc1cccc(CN2CCc3[nH]nc(C(=O)N4CCNC(=O)C4)c3C2)n1.O=C(O)C(F)(F)F,-67.35%
8,CC(C)CC(=O)N1CC[C@@H]2CN(CC(=O)N(C)C)S(=O)(=O)[C@@H]2CC1,-34.28%
9,O=C(Cc1ccsc1)NCC1OCCc2cn(CC3CC3)nc21 (stereo not given),-4.734%
10,CN(C)C1COC2(CCN(C(=O)c3cccnc3)CC2)C1 (stereo not given),-11.3%
11,O=C1CCCc2[nH]c(=O)c(C(=O)N(CC3CCCCC3)C3CC3)cc21,-8.56%
12,CCc1cccc(OCC(=O)N2CCCC(n3cncn3)C2)c1 (stereo not given),9.617%
13,CS(=O)(=O)N1CCN2C(=O)N(C3CCCCC3)C[C@H]2C1,-8.389%
14,CN(Cc1ccco1)C(=O)CN1CCOC(Cn2cccn2)C1 (stereo not given),126.4%
15,Cc1cc(NC(=O)C(C)NCCn2cccn2)no1 (stereo not given),7.799%
16,Cc1ccc(CN2Cc3nccn3CC(Cn3cccn3)C2)s1.O=C(O)C(F)(F)F (stereo not given),93.7%
17,Cc1nnc(NC(=O)NCc2cccnc2N(C)C)s1,4.263%
18,COC(=O)c1sccc1NC(=O)C1CCCN1C(=O)c1ccco1 (stereo not given),-17.58%
19,COCCN1CCCN(C(=O)c2scnc2C)CC1,111.8%
20,COC(=O)C(CNC(=O)Nc1nncs1)Cc1cccc(C)c1 (stereo not given),-9.936%
21,Cc1cnn(CCNCC(=O)NCC2(c3ccccc3)CCC2)c1,6.79%
22,O=C(CCCOc1ccc(F)cc1F)N1CCCC(n2cccn2)C1 (stereo not given),132.9%
23,CC(C(=O)Nc1ccnn1C(C)C)N1CCCN(c2nccs2)CC1 (stereo not given),10.48%
24,Cc1cnn(CC2CN(CC(=O)Nc3nnc(C)s3)CCO2)c1 (stereo not given),-4.997%
25,O=C(O)C(F)(F)F.O=C(c1ccoc1)N1CCC2(CC1)COC(COc1ccccn1)C2 (stereo not given),19.26%
26,OC(CN1CCOCC1)c1cc(Cl)ccc1Cl (stereo not given),1.615%
27,CN(C)C(=O)c1cccc(CCNc2ccccc2S(C)(=O)=O)c1,-12.66%

row,Compound,Percent Effect
1,Cc1cc(=O)[nH]cc1C(=O)N1CCN(C)c2ccccc2C1,99.2%
2,O=C(NC1CCC1)[C@@H]1CCO[C@@H]2CCN(CCc3ccccc3)C[C@H]21.O=C(O)C(F)(F)F,10.39%
3,CCOCC1CN(C(=O)c2cccn2C)Cc2cnn(CC3CC3)c21.O=C(O)C(F)(F)F (stereo not given),-14.68%
4,CC(C)C(=O)N1CCC(C)(c2cc(O)[nH]n2)CC1,136.2%
5,CN(Cc1cccnc1)CC1CC12CCN(Cc1nccs1)CC2 (stereo not given),11.24%
6,CN(CCc1ccccn1)C(=O)Nc1cccnc1N1CCCC1,-10.3%
7,CCCN(C(=O)c1csnn1)C1CCCN(Cc2ccccc2)C1 (stereo not given),2.292%
8,c1ccc(CC2(CNCc3ncc[nH]3)CCC2)cc1,-10.87%
9,Cc1ccc(NC2CCN(C(=O)CCCn3ccnc3C)CC2)nn1,100.9%
10,COCC1CCN(C(=O)c2cccc(S(=O)(=O)NCC3(C)COC3)c2)C1 (stereo not given),-10.59%
11,COc1cc(N2CCc3ncnc(-c4ccncc4)c3CC2)ncn1.O=C(O)C(F)(F)F,4.079%
12,Cc1ccc(C(O)CN2CCN(Cc3nccn3C)CC2)cc1C (stereo not given),121.6%
13,Cc1ccc(CNC(=O)N(C)Cc2ccc([S+](C)[O-])cc2)s1 (stereo not given),-1.725%
14,CC(C)C(C#N)N1CCN(Cc2nccn2CC(F)(F)F)CC1 (stereo not given),-1.445%
15,CCC1CN(CCNC(C)=O)CCN1CCOC (stereo not given),1.458%
16,COCc1ccccc1C(=O)NCC(O)c1ccc(Cl)s1 (stereo not given),11.9%
17,Cc1cnn(C(C)C2CC2)c1NC(=O)c1ccncc1 (stereo not given),-0.2997%
18,O=C(N[C@@H]1CN(Cc2cccs2)[C@@H]2CCCO[C@@H]21)C1CC1,-17.92%
19,CCCn1ccnc1SCC(=O)NC(Cc1ccccc1)C(C)=O (stereo not given),22.6%
20,CCn1ncc2c1C(COC)N(C(=O)c1ccsc1)CC2.O=C(O)C(F)(F)F (stereo not given),90.11%
21,Cc1oncc1C(=O)N[C@@H]1CN(Cc2ccco2)C[C@@H]2CCCO[C@@H]21.O=C(O)C(F)(F)F,107.8%
22,Cn1c(Cn2cccn2)nnc1C1CCCN(c2ccncc2)C1 (stereo not given),-11.32%
23,Cc1ccccc1Oc1ncccc1CNS(C)(=O)=O,-1.022%
24,N[C@H]1CN(C(=O)c2ccccc2Oc2ccccc2)C[C@@H]1C1CC1,-0.964%
25,Cc1cc(CN2CC[C@H]3C[C@H](C(=O)Nc4cccnc4C)O[C@@H]3C2)no1.O=C(O)C(F)(F)F.O=C(O)C(F)(F)F,0%
26,CC1CN(CC(=O)Nc2nncs2)CCN1c1nccs1 (stereo not given),-0.151%
27,COc1ccc2c(c1)CN(CC(=O)NC1CCCC1)CC2,115.8%

row,Compound,Percent Effect
1,CC(C)N1CCC(O)(CNC(=O)CC2OCCc3ccccc32)CC1 (stereo not given),-11.76%
2,Cc1cc2cccc(C(=O)N3CC[C@@H](N)[C@H](O)C3)c2o1,-9.123%
3,O=C(O)C(F)(F)F.c1cnc(N2CCCn3nnc(COCC4CC4)c3C2)nc1,-15.27%
4,CN(C)c1ccc(NC(=O)c2cccc(N(C)C)c2)nc1,-10.74%
5,Cc1nc(N2CCOCC2)nc2c1CCN(C(=O)N1CCCC1)CC2,118.6%
6,CCOc1cc(CNc2cc(-c3nc(C)no3)ccn2)ccc1OC,-0.8232%
7,Cn1nc(CNC(=O)c2ccc3nsnc3c2)c2c1CCOC2,120.7%
8,O=C(O)C(F)(F)F.O=C([C@@H]1CCO[C@@H]2CCN(CCc3ccccc3)C[C@@H]21)N1CCCC1,117.3%
9,COc1ccccc1OC(C)CNC(=O)c1cnc[nH]1 (stereo not given),110.3%
10,CCS(=O)(=O)N1CCO[C@H]2[C@H](Oc3ncccc3F)CC[C@@H]21.O=C(O)C(F)(F)F,5.015%
11,CN(C)CCNC(=O)c1nc2c(s1)CCCN2C(=O)C1CC1.O=C(O)C(F)(F)F,97.24%
12,COc1ccc(C)cc1CN1CCCC1Cn1nc(C)nc1C (stereo not given),2.525%
13,NC(=O)CN1CC2(CCC1=O)CCN(Cc1ccc(Cl)c(F)c1)CC2,13.87%
14,N#CCCN(C(=O)CN1CCCC1C1CCCCC1)c1ccccc1 (stereo not given),-8.996%
15,N#Cc1c(N2CCCN(C3CCOCC3)CC2)nc2ccccn12,-1.844%
16,CNc1cncc(C2CCCN2C(=O)c2ccc3c(c2)CCC3)n1 (stereo not given),112.1%
17,Cc1nccn1CCC(=O)N1CCC2(CCC(=O)N(CC3CC3)C2)CC1,117.2%
18,Cc1cc(C(=O)Nc2ccn(CCCN3CCCC3)n2)c(C)o1,100.8%
19,Cc1ccc(CNS(=O)(=O)CC2=NC(=O)n3cccc3C2=O)cc1,16.21%
20,NC(=O)CN1CC2(CCC1=O)CCN(Cc1ccccc1F)CC2,-12.52%
21,c1ccc(-c2noc(C3CCN(CCCn4cncn4)CC3)n2)cc1,-0.715%
22,CC(=O)N1CCc2ccc(NC(=O)c3cn(C)nn3)cc2C1,105.1%
23,Cc1cc(CN(C)C(=O)C2CCC(=O)N(CC3CCCCC3)C2)n[nH]1 (stereo not given),15.57%
24,CC(CCNC(=O)N(C)CC1CCOCC1)N1CCCCC1 (stereo not given),-7.573%
